Bioassay records (PubChem)
This is a sample that favours compounds with a hit; in the whole collection about 4.6% have one here.
D1 PAM: potentiators of human D1 dopamine receptor; P21728; HEK293 TREx D1 cells, calcium flux, dopamine EC20 potentiation; potentiation, % at 10 µM; 0.036% of 360,000 active; in the data active = potentiation above about 30%; note: 0% is about no effect
TRHR enhancer: allosterically enhances the human TRH receptor. TRHR cells, fluo-8 calcium fluorescence, EC20 TRH enhancement. enhancement, % at 2 µM. 0.66% of 360,000 active; in the data active = enhancement above about 30%; note: 0% is about no effect
Target sequence (P34981 whole entry, looked up): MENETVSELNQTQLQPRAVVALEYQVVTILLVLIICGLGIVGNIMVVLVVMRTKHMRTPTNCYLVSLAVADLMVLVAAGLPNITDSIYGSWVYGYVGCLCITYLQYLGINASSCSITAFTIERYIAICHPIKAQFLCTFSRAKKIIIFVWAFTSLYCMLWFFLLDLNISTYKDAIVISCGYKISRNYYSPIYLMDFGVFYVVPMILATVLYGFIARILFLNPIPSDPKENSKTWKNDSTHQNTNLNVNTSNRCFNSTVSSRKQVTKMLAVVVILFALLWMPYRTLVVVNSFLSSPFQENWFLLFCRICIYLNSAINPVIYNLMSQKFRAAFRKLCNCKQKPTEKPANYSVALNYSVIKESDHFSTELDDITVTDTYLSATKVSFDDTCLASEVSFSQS
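TRHR-expressing cells loaded with fluo-8 calcium dye were read kinetically (ex 480/em 530) during compound addition, then stimulated with an EC20 of TRH (10 nM final). Enhancement of the Gq-mediated intracellular calcium response was scored.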
D1 antag: blocks dopamine activation of the human D1 receptor | P21728 | HEK293 TREx D1 cells, calcium flux, dopamine EC80; stronger effect = lower value | activity change, negative = inhibition, % at 10 µM | 3.2% of 360,000 active; in the data active = activity change below about -30%; note: % is set by controls: 0 for no effect and ±100 for the full control effect
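Allosteric or orthosteric antagonism assessed as attenuation of the calcium response to EC80 dopamine, added 180 s after compound, in induced HEK293 Trex D1 cells loaded with no-wash calcium dye.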
D1 agonist: human D1 receptor agonism; P21728; 1% of 360,000 active; HEK293 T-REx D1 cells, calcium flux, agonist mode; activation, % at 2 µM; note: 0% is about no effect
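Tetracycline-induced HEK293 TREx D1 cells, force-coupled to calcium signalling, were dye-loaded with a no-wash calcium kit. Compound was pin-added after a 10 s baseline. Fluorescence was read kinetically at 1 cycle/s for 180 s, with calcium rises flagged as agonism.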
TRHR ag: activates the human TRH receptor; activation, % at 2 µM; 0.18% of 360,000 active; TRHR cells, calcium flux fluo-8, FDSS agonist mode; AID 493084; note: 0% is about no effect
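Agonist-mode FDSS calcium read (Ex 480/Em 530, 1 s cycles) in 1536-well TRHR cells with fluo-8 dye, after 10-cycle baseline and 23 nL compound addition; TRH at EC20 (10 nM final) added afterwards for the enhancer phase.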
* marks the source's active call; other numbers are inactive results; . = no result shown. Cut-off read from the data, not from the text of the source, unless noted: active = activation above about 30%; inactive = the rest.

SMILES	D1 PAM	TRHR enhancer	D1 antag	D1 agonist	TRHR ag
O=C(CCC1CCN(C(=O)c2ccco2)CC1)NCc1ccc(F)cc1	-15	-6	-50*	0	0
N#C/C(=C(\O)c1cc(Cl)sc1Cl)c1nc2ccccc2[nH]1	-7	4	-19	35*	-1
CCC(NC(=O)c1cc(COc2cc(C)c(Cl)c(C)c2)on1)c1ccncc1 (stereo not given)	-4	-1	65	36*	3
Cn1cc([N+](=O)[O-])c(C(=O)Nc2nc(-c3ccc(Cl)cc3)cs2)n1	3	3	-48*	28	0
COc1ccc(C2(c3ccc(OC)cc3)NC(=O)N(CC(=O)Nc3ccccc3C)C2=O)cc1	-5	36*	17	0	-1
CC1Cc2ccccc2N1C(=S)Nc1cccc(S(=O)(=O)N(C)C)c1 (stereo not given)	9	3	-9	3	0
COc1ccc(-c2nnc(SCC(=O)Nc3ccc(C(C)=O)cc3)nc2-c2ccc(OC)cc2)cc1	-9	2	-70*	3	0
Cc1cc(=O)oc2cc(OCC(=O)N3CCCc4ccccc43)ccc12	-8	-10	-35*	2	-3
CC1(C)C(=O)N(CC(=O)Nc2cccc(F)c2)c2ccc(S(=O)(=O)N3CCCCC3)cc21	-3	-1	19	1	1
CCOC(=O)N1CCc2c(sc3c2c(=O)n(CCc2ccccc2)c(=O)n3Cc2cc(C)ccc2C)C1	-4	1	-51*	2	1
CCc1ccc(NC2=NCC(=O)N2c2ccc3c(c2)OCCO3)cc1	3	0	7	1	0
NC(N)=NN=C1CCC(c2ccccc2)CC1 (stereo not given)	37*	21	7	2	1
Cc1ccc2c(CC(=O)Nc3c(C(=O)c4ccc(C)c(F)c4)oc4ccccc34)coc2c1	1	11	-5	4	-1
COC(=O)[C@@H](NC(=O)c1ccc(OC2CCN(Cc3ccccn3)CC2)cc1)C(C)C	-1	-6	1	4	1
COc1ccc(CC(=O)N2CCc3ccccc32)cc1	-2	10	-1	4	-1
Cc1ccc(S(=O)(=O)Cc2ccc(C(=O)NC3CCCC3)o2)cc1	0	-1	-7	1	0
O=C(Nc1ccc(F)c(F)c1)NC1CCCCC1	-6	0	-32*	18	1
CC(C)OC(=O)/C(=C\c1ccccc1)NC(=O)c1ccccc1	-3	-4	5	-1	0
Cc1ccccc1OCC(=O)OCC(=O)Nc1cc(S(=O)(=O)N2CCCCC2)ccc1Cl	-2	9	-96*	4	1
Cc1ccc2c(c1)C1CN(C)CCC1N2S(=O)(=O)c1ccc(C(C)C)cc1 (stereo not given)	-6	0	-31*	3	1
COc1cc(/C=C/C(=O)OCC(=O)NCCc2ccccc2)ccc1OC(F)F	-7	1	-30*	14	-1
COc1cccc2cc(C(=O)N(C)C3CCN(C)CC3)c(=O)oc12	-10	5	-39*	1	1
Cn1c(=O)c2c(nc(NCCCO)n2CCc2ccccc2)n(C)c1=O	2	6	2	1	0
Cc1ccc(CCC(=O)Nc2ccc(C#N)cc2)o1	5	6	-17	2	0
Cc1ccc(N=Cc2c(O)c3ccccc3n(C)c2=O)cc1	2	-15	5	-1	0
SMILES	D1 PAM	TRHR enhancer	D1 antag	D1 agonist	TRHR ag
CCOc1ccc(Cn2nnc(C(=O)NCCc3ccccc3)c2N)cc1	.	1	-10	6	0
COc1ccc(NC(=S)NNC(=O)COc2ccc(Cl)cc2Cl)cc1	-4	-2	-4	44*	1
CCOc1ccc(NC(=O)Nc2cc(-c3ccccc3)sc2C(=O)OC)cc1	7	-1	6	4	1
Cc1ccccc1C(=O)NCC(=O)Nc1ccccc1C(F)(F)F	-3	-3	3	-1	0
COc1ccc(CNc2nc3ccccc3n2C)c(OC)c1	-4	-5	-40*	12	-1
CSc1nc(NCc2ccco2)c2c3c(sc2n1)CN(C)CC3	-9	7	-42*	1	0
CCCCN1C2CCCC1CC(NC(=O)c1cccc(Cl)c1)C2 (stereo not given)	-3	4	-35*	1	1
O=C(c1ccc([N+](=O)[O-])cc1)N1CCC(n2nnc3cc(F)ccc32)CC1	4	40*	31	0	0
Cc1ccc(NS(=O)(=O)c2ccc(Cl)c(C(=O)Nc3cccc(C(=O)O)c3)c2)cc1	-3	3	-1	3	1
CCCCn1c(CN2CCN(C(=O)OCC)CC2)nc2c1c(=O)n(C)c(=O)n2C	-1	-5	31	1	1
O=C(CSc1nc2ccccc2s1)NNC(=S)Nc1ccccc1	-2	14	1	10	0
FC(F)(F)c1nnc2c(Sc3ccc(Cl)cc3)nc3ccccc3n12	-1	11	20	1	1
CCCCn1c(N)c(N(CCOC)C(=O)c2cc(-c3ccc(OC)c(OC)c3)nc3ccccc23)c(=O)[nH]c1=O	-6	-2	-16	2	0
c1ccc(-c2ccccc2OCCOCCN2CCCCC2)cc1	-11	3	-47*	24	1
CC(OC(=O)c1cnccn1)C(=O)Nc1nc(-c2cccc([N+](=O)[O-])c2)cs1 (stereo not given)	-6	-6	-32*	7	-1
C=CCNC(=O)c1onc(CSc2cccc(OC)c2)c1C(=O)NCC=C	0	-4	-49*	0	0
COC(=O)c1sc(NC(=O)C2CCCO2)c(C(=O)OC)c1C (stereo not given)	-2	32*	-5	0	-1
CC1(C)Cc2nc3oc4c(N5CCOCC5)ncnc4c3cc2CO1	8	-1	-10	2	2
O=C(CSc1ccccc1)N1CCN(c2ccccc2)CC1	-5	-1	-34*	-1	2
O=C(/C=C/c1cc([N+](=O)[O-])ccc1OC(F)F)NCc1ccc(F)cc1	2	-5	-5	0	-1
CSCCC(NC(=O)c1ccc(Cl)cc1)C(=O)OCC(=O)c1ccc[nH]1 (stereo not given)	-4	4	-35*	1	0
COc1ccc(CN2CCN(S(=O)(=O)c3ccccc3)CC2)cc1Br	2	2	-1	2	0
Cc1csc(C(C#N)C(=O)c2ccc(S(=O)(=O)N3CCCC3)cc2)n1 (stereo not given)	2	24	-4	2	2
Cc1cc(/C=C2\SC(=S)NC2=O)c(C)n1-c1cccc(O)c1	-1	-4	1	34*	4
Cc1ccc(OCC(=O)NNC(=S)NC(=O)C2CC2)c(C)c1	5	10	12	9	1
